Laboratory results taken from paper PMC4336329 (PLoS ONE, 2015).
Among all 310,000 compounds or so, about 14,000 (4.5%) showed an effect of 50% or more. Effects have a minus sign here. This is one part of a sample in which strong results are shown more often than they occur.

These molecules were tested against human ether-à-go-go-related gene (hERG) potassium channel (human, UniProt Q12809) (assay: primary screen, population patch clamp on CHO cells stably expressing hERG; higher = less effect of the substance).
Sequence of human ether-à-go-go-related gene (hERG) potassium channel (Q12809 whole entry, looked up): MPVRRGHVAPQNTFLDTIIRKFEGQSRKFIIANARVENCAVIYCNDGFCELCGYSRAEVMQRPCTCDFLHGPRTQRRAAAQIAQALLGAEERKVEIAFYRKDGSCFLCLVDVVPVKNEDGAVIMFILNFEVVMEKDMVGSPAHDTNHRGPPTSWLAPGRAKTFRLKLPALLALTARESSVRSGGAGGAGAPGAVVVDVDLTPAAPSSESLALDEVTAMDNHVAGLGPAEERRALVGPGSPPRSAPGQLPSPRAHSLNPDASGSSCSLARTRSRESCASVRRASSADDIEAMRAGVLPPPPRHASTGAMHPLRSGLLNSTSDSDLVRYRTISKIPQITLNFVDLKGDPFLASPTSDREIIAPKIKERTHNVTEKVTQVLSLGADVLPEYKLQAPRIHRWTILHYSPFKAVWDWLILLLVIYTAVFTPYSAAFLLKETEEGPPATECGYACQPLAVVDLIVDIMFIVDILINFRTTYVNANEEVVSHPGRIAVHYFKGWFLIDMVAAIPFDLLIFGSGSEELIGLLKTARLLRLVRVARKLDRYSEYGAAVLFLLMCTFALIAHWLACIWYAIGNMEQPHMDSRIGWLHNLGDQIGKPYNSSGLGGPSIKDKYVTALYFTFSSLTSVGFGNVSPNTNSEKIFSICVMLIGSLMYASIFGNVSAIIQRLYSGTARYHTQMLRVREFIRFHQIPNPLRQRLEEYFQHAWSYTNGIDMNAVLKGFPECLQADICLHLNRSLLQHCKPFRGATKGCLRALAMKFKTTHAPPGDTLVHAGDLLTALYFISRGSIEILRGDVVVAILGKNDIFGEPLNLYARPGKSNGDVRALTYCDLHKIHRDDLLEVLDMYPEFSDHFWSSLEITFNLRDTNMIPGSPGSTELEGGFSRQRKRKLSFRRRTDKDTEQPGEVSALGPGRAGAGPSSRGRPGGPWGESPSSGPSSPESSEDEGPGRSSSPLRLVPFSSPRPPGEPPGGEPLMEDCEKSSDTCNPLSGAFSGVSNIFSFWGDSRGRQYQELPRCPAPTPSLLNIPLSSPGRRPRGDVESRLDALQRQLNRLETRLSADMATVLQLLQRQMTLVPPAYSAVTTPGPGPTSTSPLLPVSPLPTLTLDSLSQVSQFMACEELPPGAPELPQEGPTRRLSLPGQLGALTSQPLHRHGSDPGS
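Also: peak tail current of the secondary pulse compared with the same well before compound.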

SMILES | hERG current change (%, negative = inhibition) at 10uM
Cc1cc(N2CC34C=CC(O3)C(C(=O)O)C4C2=O)no1 (stereo not shown) | 2.22%
COc1cccc(C2=NNC(=NCc3ccccc3)SC2)c1 | -42.6%
Cc1ccc(NC(=O)CSc2ccc3nnc(-c4cccnc4)n3n2)cc1 | -53.1%
CCSc1oc(-c2ccco2)nc1S(=O)(=O)c1ccccc1 | -12.8%
CC(C)OCCCNC(=O)c1ccc(Br)cc1 | -8.3%
Cc1ccc(S(=O)(=O)N(C)C)cc1NC(=O)COC(=O)C1CCN(S(=O)(=O)c2cccs2)CC1 | -81.9%
Cl.O=C(c1ccc(Cl)c(S(=O)(=O)N2CCCC2)c1)N1CCN(c2ccc(F)cc2)CC1 | -58.5%
COc1ccc(N2CCN(C(=O)CSc3ccccc3N)CC2)cc1 | 3.07%
COc1cc(/C=C/c2nc3ccccc3c(=O)[nH]2)cc(Br)c1O | 30.6%
Cc1cc(C)n(-c2nc(NCCCO)c3c4c(sc3n2)CCCC4)n1 | -17.9%
CC(C)N1CCN(C(=O)c2ccc(OC3CCN(CCc4ccccc4)CC3)cc2)CC1 | -0.0142%
CCN1/C(=C/C=C/C=C/c2sc3ccccc3[n+]2CC)Sc2ccccc21.[I-] | -78.9%
COC(=O)c1cc(NC(=O)c2c(C)noc2C)ccc1N1CCOCC1 | 17.6%
COC(=O)C1CC(O)CN1C(=O)c1ccco1 (stereo not shown) | 10.6%
CCn1c(SCc2ccc(F)cc2)nnc1C1CCN(S(=O)(=O)c2ccc(OC)cc2)CC1 | -64.3%
CCCCNC(=O)N(O)C1N(/N=C/c2ccccc2F)C(=S)SC1(C)C (stereo not shown) | 16.5%
Cc1ccc(CO/N=C/C2=C(Cl)c3ccccc3CC2)cc1 | 16.8%
CCC(Sc1nccn1C)C(=O)Nc1ccc(Cl)cn1 (stereo not shown) | 5.78%
O=C(CSc1ccc2nnc(-c3ccccn3)n2n1)NCc1ccc2c(c1)OCO2 | -74.4%
CC(C)(C)C(=O)Nc1ccccc1N1CCN(C(=O)c2ccc(Cl)cc2)CC1 | -48.2%
Cl.O=C(NCCN1CCCC1)c1cccc(Cl)c1 | -51.6%
CCOC(=O)c1cc(-c2ccncc2)nc2c1c(C)nn2-c1ccccn1 | -63.3%
CC(=O)c1ccc(NC(=O)CSc2nnc(-c3ccoc3C)n2Cc2ccccc2)cc1 | -30.8%
Cc1cccc(C(=O)NNS(=O)(=O)c2ccccc2[N+](=O)[O-])c1 | 1.16%
Cc1cccn2c(=O)c3cc(C(=O)N4COCC4(C)C)n(Cc4ccccc4)c3nc12 | 1.23%
COc1ccc(NS(=O)(=O)c2ccc(N3CCOCC3)c(NC(=O)c3ccco3)c2)cc1 | 30.3%
Cc1ccccc1CS(=O)(=O)CCC(=O)NCCN1CCN(c2cccc(Cl)c2)CC1 | -42.5%
COc1ccc(-c2nn(-c3ccccc3)cc2CNCc2cccnc2)c(F)c1 | -28.1%

SMILES | hERG current change (%, negative = inhibition) at 10uM
COc1cccc(OC)c1OCC(O)CN1CCN(c2ccccc2F)CC1.Cl (stereo not shown) | -12.2%
CC(C)CNC1=CC(=O)CC(c2ccco2)C1 (stereo not shown) | 6.11%
COc1ccc(CNC(=O)COc2ccc(F)cc2)cc1 | 2.33%
Cc1ccccc1C1=NCC(=S)Nc2ccc(Cl)cc21 | 0.98%
Cc1ccc2[nH]c(=O)c(C(c3nnnn3CCc3ccccc3)N3CCOCC3)cc2c1 (stereo not shown) | -10.5%
O=C(c1cc(COc2c(F)cccc2F)on1)N1CCN(C2CCCCC2)C(=O)C1 | -17.5%
CC1CCN(C(=O)CSCC(=O)Nc2nc(-c3cccs3)cs2)CC1 | -20.6%
Cc1nn(Cc2ccccc2)c(C)c1C(=O)O | -19.1%
O=c1c(C=NCc2cccs2)c(O)n(C2CCCCC2)c(=O)n1C1CCCCC1 | 8.72%
CC1CC(C)CN(C(=O)CSc2nc(Cc3cccs3)nc3ccccc23)C1 (stereo not shown) | -13%
CCOC(=O)C1CCN(C(=O)CCc2ccccc2)CC1 | 2.13%
CCOC(=O)N1CCN(C(=O)CCN2C(=O)COc3ccccc32)CC1 | 0.87%
O=C(COC(=O)/C=C/C(=O)N1CCN(c2ccccc2)CC1)NCc1ccc(F)cc1 | -8.17%
CC(C)CN1CCN(Cc2cc(F)ccc2-n2cccn2)CC1CCO (stereo not shown) | -6.87%
CCCC(c1c(C)n(C)n(-c2ccccc2)c1=O)c1c(C)n(C)n(-c2ccccc2)c1=O | 0.692%
CC(=O)Nc1ccc(NC(=O)CSc2nnc(-c3ccco3)n2Cc2ccco2)cc1 | -1.79%
CC(=O)c1ccc(NC(=O)CSc2ccc3nnc(-c4ccccn4)n3n2)cc1 | -64.7%
COc1ccc(NC(=O)C2CCCN2S(=O)(=O)c2cccc3cccnc23)c(OC)c1 (stereo not shown) | -6.73%
COC(=O)CSc1nnc(-c2ccccn2)n1Cc1ccco1 | -13.8%
COc1ccc(NC(=S)N(CCCN2CCOCC2)Cc2cn(C)c3ccccc23)cc1 | -16.8%
Cn1c(Br)nc2c1c(=O)n(Cc1ccccc1)c(=O)n2C | -10.2%
COc1ccc(Cl)cc1C(=O)C1CCCN(Cc2cnc(N3CCOCC3)s2)C1 (stereo not shown) | -57.6%
Cc1ccc(S(=O)(=O)c2cnc(-c3ccccc3)nc2N2CCN(C)CC2)cc1 | -49.1%
Cc1cc(CN(C)Cc2ccc(OCC(O)CN(C)Cc3ccccc3)cc2)on1 (stereo not shown) | -4.84%
O=C(CCCCCN1C(=O)c2cccc3cccc(c23)C1=O)NCCCO | -1.71%
COc1cccc(O)c1CN1CCC(C(=O)Nc2ccc(-c3cccc(C)c3)cc2)CC1 | -11.2%
O=C(c1ccc(F)c(F)c1)N1CCCc2ccccc21 | 0.0993%
